# Experimental data reported in article PMC4336329 (PLoS ONE, 2015).
# The campaign covered roughly 310,000 compounds. About 14,000 (4.5%) showed an effect of 50% or more. The effect is printed as a negative number. This excerpt belongs to a sample that is enriched for strong results.
# Target: human ether-à-go-go-related gene (hERG) potassium channel (human, UniProt Q12809)
# Test: primary screen, population patch clamp on CHO cells stably expressing hERG; higher = less effect of the substance
# 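Also: peak tail current of the secondary pulse compared with the same well before compound.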
# human ether-à-go-go-related gene (hERG) potassium channel, sequence (Q12809 whole entry, looked up): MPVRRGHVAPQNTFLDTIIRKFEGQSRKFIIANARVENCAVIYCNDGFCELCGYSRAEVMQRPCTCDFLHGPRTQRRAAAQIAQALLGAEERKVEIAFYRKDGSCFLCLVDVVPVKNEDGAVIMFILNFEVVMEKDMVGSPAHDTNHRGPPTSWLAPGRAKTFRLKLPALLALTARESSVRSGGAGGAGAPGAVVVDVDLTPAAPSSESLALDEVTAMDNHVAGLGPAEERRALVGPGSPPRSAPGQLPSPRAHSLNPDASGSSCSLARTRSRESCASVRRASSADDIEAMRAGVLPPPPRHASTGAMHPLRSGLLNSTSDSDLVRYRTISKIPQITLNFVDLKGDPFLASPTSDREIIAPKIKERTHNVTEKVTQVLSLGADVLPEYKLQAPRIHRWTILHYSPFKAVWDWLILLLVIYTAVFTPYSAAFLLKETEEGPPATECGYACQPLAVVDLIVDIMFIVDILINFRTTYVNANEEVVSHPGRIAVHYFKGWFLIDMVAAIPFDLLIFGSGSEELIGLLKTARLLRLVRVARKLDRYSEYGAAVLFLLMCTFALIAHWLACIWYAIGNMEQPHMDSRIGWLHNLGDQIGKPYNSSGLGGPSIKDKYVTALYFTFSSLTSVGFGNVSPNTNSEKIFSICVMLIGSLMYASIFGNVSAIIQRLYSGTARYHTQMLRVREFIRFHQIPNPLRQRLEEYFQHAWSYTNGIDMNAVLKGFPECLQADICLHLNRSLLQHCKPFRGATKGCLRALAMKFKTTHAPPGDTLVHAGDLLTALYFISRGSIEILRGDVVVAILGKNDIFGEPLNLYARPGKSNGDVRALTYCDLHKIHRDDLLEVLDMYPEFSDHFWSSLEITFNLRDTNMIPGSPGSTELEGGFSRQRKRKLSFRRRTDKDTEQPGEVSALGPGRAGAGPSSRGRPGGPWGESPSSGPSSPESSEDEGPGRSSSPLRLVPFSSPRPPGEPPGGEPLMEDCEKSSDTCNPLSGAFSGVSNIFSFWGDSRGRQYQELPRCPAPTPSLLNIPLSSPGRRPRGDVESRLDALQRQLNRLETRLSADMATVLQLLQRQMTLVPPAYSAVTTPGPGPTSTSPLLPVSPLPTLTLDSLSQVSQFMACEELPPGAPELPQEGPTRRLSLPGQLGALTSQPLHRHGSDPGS
row,Structure (SMILES),"hERG current change (%, negative = inhibition) at 10uM"
1,O=c1cc(NS(=O)(=O)c2ccccc2)nc(SCc2ccccc2Cl)[nH]1,6.99%
2,CC(C)C[C@H]1CN=C(N(C)C)N1CCCCc1ccccc1,-64.7%
3,O=C(NCc1ccc2c(c1)OCO2)c1ccc(CSCc2cccc(Cl)c2)o1,-11.1%
4,O=C(CNc1cc(S(=O)(=O)N2CCOCC2)ccc1NCC1CCCO1)Nc1ccc(C(F)(F)F)cc1 (stereo not shown),-30.4%
5,O=C(O)C(=O)O.O=[N+]([O-])c1cccc(OCCN2CCC(Cc3ccccc3)CC2)c1,-71.1%
6,O=C(Cc1ccc(Cl)cc1)Nc1cccc(S(=O)(=O)Nc2ccccc2F)c1,11.9%
7,COc1ccccc1-n1cc(CN2CCN(CC=C(C)C)C(CCO)C2)cn1 (stereo not shown),-13.7%
8,O=C(NCc1n[nH]c(=O)c2ccccc12)C1CC(=O)N(c2ccc(Cl)cc2)C1 (stereo not shown),-70.7%
9,CCOC(=O)c1cc(-c2ccccc2)sc1NC(=O)CC,1.19%
10,CCOC(=O)c1ccc(S(=O)(=O)N2CCN(c3ccccn3)CC2)cc1,8.95%
11,Cc1nc2c(-c3ccc(F)cc3)c(C)nn2c(C)c1CCC(=O)N1CCN(c2ccccn2)CC1,-69.5%
12,CC(C)CC(=O)N/N=C/c1c(N)n(C)c(=O)n(C)c1=O,21.7%
13,CC1(C)CC(NNCCC#N)=CC(=[N+]2CCCC2)C1.[I-],5.87%
14,Cc1cc(C)cc(OCC(=O)N2N=C(C(F)(F)F)CC2(O)C(C)(C)C)c1 (stereo not shown),3.64%
15,O=C(CN1CCCC1)Nc1ccc(NC(=O)Nc2ccccc2)cc1,6.42%
16,CCCOc1ccc(N2C(=O)CC(N(CCc3ccccc3)C(=O)c3ccccc3)C2=O)cc1 (stereo not shown),10.8%
17,CC1(C)Cc2nc3oc4c(SCC(N)=O)ncnc4c3cc2CO1,4.95%
18,CCN(CC)CCN(C)Cc1nc(C(c2ccccc2)c2ccccc2)no1,-57.7%
19,Cc1csc(NC(=O)CSc2nnc(-c3ccoc3C)n2Cc2ccco2)n1,-82%
20,CCN(CC)CCn1c2ccccc2c2cnc(N)c(C#N)c21,-60.5%
21,O=[N+]([O-])c1cc([As](=O)(O)O)ccc1O,19.8%
22,O=C(Cc1cscn1)c1ccc(O)cc1O,-9.71%
23,COc1ccc(S(=O)(=O)NC(C)C(=O)NCc2ccccn2)cc1Cl (stereo not shown),7.6%
24,FC(F)(F)c1ccc(N2CCOCC2)c(Nc2nc3ccccc3n3cnnc23)c1,7.53%
25,CCOC(=O)c1cc2[nH]c3ccccc3c2[n+](-c2ccc([N+](=O)[O-])cc2)c1C.[Cl-],-77.8%

row,Structure (SMILES),"hERG current change (%, negative = inhibition) at 10uM"
1,CCc1nnc(NC(=O)C(NC(=O)c2ccccc2Cl)C(C)C)s1 (stereo not shown),0.192%
2,CC(C)(C)NC(=O)COC(=O)CCC(=O)c1ccc(F)cc1,12%
3,O=C(CCl)N1CCN2C(=O)c3ccccc3C12c1ccc(Cl)cc1 (stereo not shown),-1.56%
4,CN(Cc1nc2ccccc2c(=O)[nH]1)C(=O)COc1ccccc1Cc1ccccc1,-43.3%
5,O=C(CSc1nc2ccc(Cl)cc2[nH]1)c1c[nH]c2ccccc12,26.8%
6,Cc1ccc(C)c(S(=O)(=O)N2CCN(C(=O)c3ccc(OCc4c(C)noc4C)cc3)CC2)c1,-21.9%
7,Cc1ccc(/C=N\NC(=O)/C(=C\Nc2nccc(C)n2)NC(=O)c2ccccc2)cc1,-9.72%
8,Cc1cc(C)cc(NC(=O)c2ccc(S(=O)(=O)C(F)F)cc2)c1,-29.7%
9,N#Cc1cc([N+](=O)[O-])ccc1NC(=O)CSc1n[nH]c(=O)n1C1CC1,1.42%
10,O=C(c1cc(-c2ccncc2)nc2ccc(Cl)cc12)N1CCN(Cc2ccc3c(c2)OCO3)CC1,-46.7%
11,CCNC(=O)/C(=C/c1cccc([N+](=O)[O-])c1)NC(=O)c1ccc(C)cc1,-58.1%
12,Cc1cc(C)c(C(=O)N(C)C2CCCN(Cc3ccccc3F)C2)o1 (stereo not shown),-0.652%
13,Cc1cncn1CCc1nc2c3ccccc3nc(SCC(=O)Nc3cccc(Cl)c3)n2n1,-78.4%
14,CC(=O)N[C@H]1C(O)O[C@H](CO)[C@@H](O)[C@@H]1O (stereo partly shown),9.71%
15,O=C(c1ccc(Oc2ccc([N+](=O)[O-])cc2)cc1)N1CCCCCC1,-25.5%
16,COCCN(Cc1cccs1)S(=O)(=O)c1ccc(-c2ccc(=O)[nH]n2)s1,-46.8%
17,Cc1ccc(NC(=O)c2cc(S(=O)(=O)N3CCCCC3)ccc2N2CCOCC2)cc1F,-13.9%
18,Cc1csc(SCC(=O)NCc2cccc(Cl)c2)n1,-7.05%
19,C/C(=N\NC(=O)c1nonc1N)c1cccs1,4.26%
20,COc1cc(CN2CCN(Cc3ccc(C)cc3)CC2)c([N+](=O)[O-])cc1OC.O=C(O)C(=O)O,-77.2%
21,COCCCn1c(SCC(=O)Nc2ccc(C(C)=O)cc2)nc2ccccc2c1=O,-51.5%
22,CCCSc1nsc(NC(=O)CC)n1,-30.5%
23,COC(=O)c1cccc(C(=O)N2CCCC(C(=O)c3cc(F)ccc3F)C2)c1 (stereo not shown),-21%
24,C=CCNC(=O)NC(=O)COn1nnc2ccc(S(=O)(=O)N(C)C)cc21,5.69%
25,O=C(CSc1nnc(-c2cccnc2)n1CCc1ccccc1)NCc1ccccc1,-10.9%

row,Structure (SMILES),"hERG current change (%, negative = inhibition) at 10uM"
1,O=C(CN1CCN(S(=O)(=O)c2ccccc2)CC1)Nc1ccccc1C(=O)NC1CC1,-27.1%
2,Cc1ccc(C)c(OCCC(=O)OCC(=O)NC(=O)NCc2ccccc2)c1,4.16%
3,COC(=O)c1oc2nc(C)cc(C)c2c1N,-4.33%
4,Cc1ccc(S(=O)(=O)N2[C@@H](c3ccc(Cl)cc3)C(C(=O)O)=CC[C@H]2c2ccc(Cl)c(Cl)c2)cc1,11.1%
5,CCN1C(=S)N[C@@H](c2cccs2)C(C(=O)OC)=C1C,4.42%
6,CC(=O)N1CCN(C(=O)c2cc3ccccc3o2)CC1,20.1%
7,CS(=O)(=O)N(CC(=O)N1CCOCC1)c1cccc([N+](=O)[O-])c1,6.28%
8,COc1ccccc1C(=O)NNC(=O)c1nn(Cc2ccccc2)c(=O)c2ccccc12,-14%
9,CC(C)(C)n1cn[nH]c1=S,22%
10,Cc1ccc(C)c2[nH]c(=O)c(CN(CCCN(C)C)C(=O)NCc3ccccc3)cc12,-52.2%
11,O=C(CCCC(=O)N(CC(=O)NC1CCCCC1)c1ccc(F)cc1)Nc1ccccn1,7.12%
12,Nc1cc(=O)[nH]c(N2CCN(c3ccccc3)CC2)n1,24.2%
13,Cc1ccccc1NS(=O)(=O)c1ccc(C)c(C(=O)N2CCOCC2)c1,1.47%
14,CC1=NS(=O)(=O)c2cc(Cl)ccc2N1,-2.63%
15,COC(=O)C1CCN(CC(=O)Nc2cc(Cl)ccc2OC)CC1,-19%
16,Fc1ccccc1NC(=S)NC1CCCC1,14%
17,COc1ccccc1C(=O)Nc1ccc2c(c1)CCCN2C(=O)c1ccccc1,-39.8%
18,CC(C)S(=O)(=O)N1CCN(c2ccnc3cc(Cl)ccc23)CC1,-71.6%
19,CCCN1CCC(=O)N([C@H](CSc2ccc(C)cc2)c2ccccc2)CC1,-76%
20,C=CCn1c(C)cc(C(=O)COC(=O)c2ccc3c(c2)NC(=O)CS3)c1C,4.69%
21,COc1ccc(S(=O)(=O)N2CCN(C(=O)NC3CCCCC3)CC2)cc1OC,-17.7%
22,Cc1ccc(OCCn2ccnc2)c([N+](=O)[O-])c1,-4.29%
23,C#CCOCCOCCOCCNc1nc(N2CCN(C(=O)CCCCCCCCCCNC(=O)[C@@H](CCC(=O)O)n3cc(CCCCCN)nn3)CC2)nc(N2CCN(C(=O)CCCCCCCCCCNC(=O)[C@H](CO)n3cc(CCCSC)nn3)CC2)n1,11.9%
24,Cc1cc(C)n2nc(C(=O)OC(C)C(=O)c3ccccc3)nc2n1 (stereo not shown),17.9%
25,CC(=O)c1ccc(N2CCN(CC(=O)N(CC(C)C)c3c(N)n(CC(C)C)c(=O)[nH]c3=O)CC2)cc1,10.7%

row,Structure (SMILES),"hERG current change (%, negative = inhibition) at 10uM"
1,Cc1ccc(N2CCN(CC(O)COC3CCCCC3)CC2)cc1 (stereo not shown),-56.1%
2,Cn1c(CN2CCCCC2)nc2cc(NC(=O)c3cccc(Br)c3)ccc21,-63.3%
3,COc1cc2nc(N(CCN(C)C)C(=O)c3ccc(S(=O)(=O)N(C)CC4CCCO4)cc3)sc2cc1OC.Cl (stereo not shown),-9.01%
4,O=C(CCC(=O)N(CC(=O)NC1CCCCC1)c1ccc(F)cc1)Nc1nccs1,-73.7%
5,CCC(=O)N(CCc1ccccc1)Cc1cc2cccc(C)c2[nH]c1=O,-14.4%
6,Cc1nn(C)c(C)c1NC(=O)/C(C#N)=C\N(C)C,12.6%
7,CN(Cc1ccccn1)C(=O)CC1C(=O)NCCN1Cc1ccc(F)cc1Cl (stereo not shown),16.4%
8,CSc1ncccc1C(=O)N1CCCC(CCC(=O)NCc2ccccc2F)C1 (stereo not shown),6.52%
9,COc1ccccc1NS(=O)(=O)c1cccc(N=C2N=C(N)c3ccccc32)c1,11.7%
10,COc1ccccc1N1CCN(C(=O)CSc2nc(N)cc(=O)[nH]2)CC1,6.2%
11,Cc1ccccc1-c1cc(C(=O)NCc2cccs2)n(CC2CC(c3cccnc3)=NO2)n1 (stereo not shown),-26.2%
12,CC(=O)Nc1ccc(S(=O)(=O)Nc2ccc3c(c2)OCCO3)cc1Cl,15.5%
13,Cc1ccccc1NC1=NS(=O)(=O)c2ccccc21,4.25%
14,CC(C)C[C@@H](C(=O)NC1CCN(Cc2ccccc2)CC1)N1C(=O)N2CCc3c([nH]c4ccccc34)[C@@]2(C)C1=O,-53.2%
15,Cc1ccc(SCn2nnc3ccccc3c2=O)c(C)c1,-33.8%
16,CCN(CC)S(=O)(=O)c1cc(NC(=O)c2cc([N+](=O)[O-])ccc2N2CCOCC2)ccc1C,-20.5%
17,O=C(Nc1ncn[nH]1)c1ccc(S(=O)(=O)N2CCOCC2)cc1,-5.88%
18,COc1ccc(S(=O)(=O)NCC2CCCN(Cc3ccc(OC)cc3F)C2)cc1 (stereo not shown),-42%
19,Cc1noc(C)c1COc1ccc(C(=O)N2CCN(c3ccccn3)CC2)cc1,-31.8%
20,O=C(Nc1c2c(nc3ccccc13)CCCC2)c1ccccc1Br,4.09%
21,O=C(Nc1ccccc1N1CCN(c2ccccc2)CC1)c1ccccc1,8.61%
22,COC(=O)c1ccc2c(=O)n(CCCCCC(=O)NCc3ccc4c(c3)OCO4)c(=O)[nH]c2c1,-31.7%
23,O=C1N=C(N2CCOCC2)S/C1=C\c1ccc(-c2ccccc2Cl)o1,-15.3%
24,CC12CN3CC(C)(CN(C1)C3c1cccnc1)C2=O (stereo not shown),-0.24%
25,CCN(CC)CCn1c(SCC(=O)Nc2ccc(F)cc2)nc2c(sc3ccccc32)c1=O.Cl,-14.9%
